Methyltransferases = Primary Screen for Target Class Profiling of Small Molecule Inhibitors of Methyltransferases | purified enzyme, MTase-Glo SAH luminescence; hits give low values | calls only at 40 µM | hit rate 3.9% among 25,000; call rule not given here
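Each enzyme was assayed with SAM and its substrate. SAH formation detected by MTase-Glo luminescence; single-point 40 uM screen[…].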
Numbers without * were called inactive. Many of the other results were omitted from the sample, so hits are more common in it than they were. % is scaled to controls: 0 for no effect and ±100 for the full control effect.

`CN1C(=O)c2cc(NC(=O)c3ccccc3Cl)ccc2N2CCN=C12` gave Methyltransferases inactive.
`Cc1cc(C)c(CNC(=O)c2cccc(CCC(C)(C)O)c2)cn1` gave Methyltransferases inactive.
`CCCN1C(=O)c2c(C(=O)NCc3cc(OC)ccc3OC)ncn2CC1(C)C(=O)NCc1ccccc1` (stereo unspecified) gave Methyltransferases inactive.
C[C@H](O)[C@H](O)[C@H]1CNc2nc(N)[nH]c(=O)c2N1 was read as Methyltransferases inactive.
`CCc1nnc([C@@H]2CC(F)(F)CN2C(=O)c2occc2C)o1` gave Methyltransferases inactive.
C=C1C(=O)OC2/C=C(\CO)CC/C=C(\C=O)CC(OC(=O)CC(C)C)C12 (stereo unspecified) was read as Methyltransferases active.
Cc1nn2c(c1-c1cccnc1N1CCOCC1)N(C(=O)c1cc3ccccc3n1C)CCC2 was read as Methyltransferases inactive.
`CC(=O)Nc1c2n(c3ccc(F)cc13)CC(C)(C(=O)NC1CCCC1)N(C1CCCCC1)C2=O` (stereo unspecified) gave Methyltransferases inactive.
For COc1ccc2c(c1)CC(NS(=O)(=O)c1ccc(C)cc1)CO2 (stereo unspecified) the results were Methyltransferases inactive.
Screening Cc1ccc(C(=O)N(CCCN)C(c2oc3cc(Cl)ccc3c(=O)c2Cc2ccccc2)C(C)C)cc1 (stereo unspecified) returned Methyltransferases inactive.
Screening CCN(CCCNC(=O)CCc1nnc2n(CCc3ccccc3)c(=O)c3ccccc3n12)c1cccc(C)c1 returned Methyltransferases inactive.
Screening COC(=O)[C@H](Cc1cccc(C(=N)N)c1)[C@@H](C)NC(=O)c1ccc(-c2cc[n+]([O-])cc2)cc1 returned Methyltransferases active.
For Cn1c(=O)n(C)c2cc(S(=O)(=O)N3CCc4ccccc4C3)ccc21 the results were Methyltransferases inactive.
`Cc1ccc(C(=O)O)c2c1N[C@H](c1cccc(Cl)c1)C1CC=CC21` (stereo partly specified) gave Methyltransferases active.
Screening CNC(=O)c1cc(Oc2ccc3nc(N[C@@H]4CCCC[C@H]4O)sc3c2)ccn1 returned Methyltransferases inactive.
`O=S(=O)(c1ccc(Cl)c(-c2nnc(-c3ccccc3)o2)c1)N1CCN(c2ccccc2)CC1` gave Methyltransferases inactive.
Screening CCCN1C(=O)c2ccccc2CC1(C)C(=O)NC1CCCCCCC1 (stereo unspecified) returned Methyltransferases inactive.
COc1ccc(NS(=O)(=O)c2cc3[nH]c(=O)[nH]c3cc2C)cc1 was read as Methyltransferases inactive.
`O=C1N[C@@H](Cc2cccs2)C(=O)N2CC[C@H](NS(=O)(=O)c3cccs3)C[C@@H]12` gave Methyltransferases inactive.
For O=C(CCc1nnc2n(Cc3ccc(Cl)cc3)c(=O)c3ccccc3n12)N1CCC(N2CCCCC2)CC1 the results were Methyltransferases active.
For COC(=O)[C@@H](N)Cc1ccc(O)c(O)c1 the results were Methyltransferases inactive.
C=CC(=O)N1CCN(C(=O)c2cc(-c3cc(Cl)ccc3Cl)c(Cl)cc2OC)CC1 was read as Methyltransferases active.
For C=C1C(=O)O[C@@H]2C/C(C)=C\C(=O)/C=C(\C)[C@@H](OC(=O)/C(C)=C\C)[C@H](O)[C@@H]12 the results were Methyltransferases inactive.
For CC(C)OCCCNc1nc2c(S(=O)(=O)c3ccccc3)nnn2c2ccccc12 the results were Methyltransferases inactive.
`CCc1ccc(NC(=O)c2sc(=S)n3c2[nH]c(=O)c2cc(Cl)ccc23)cc1` gave Methyltransferases inactive.
C#CCN(C)CCCOc1ccc(Cl)cc1Cl was read as Methyltransferases inactive.
`CC1(C(=O)NC2CCCCCC2)Cn2c(cc3sccc32)C(=O)N1Cc1ccccc1` (stereo unspecified) gave Methyltransferases inactive.
O=C(CCc1nc(-c2cccnn2)no1)NC1CCCCCCC1 was read as Methyltransferases inactive.
Screening C[C@@]12CO[C@@H](Cc3ccccc3)O[C@@H]1CC[C@]1(C)C2CC[C@@H](O)[C@H]1CC(=O)NCc1cc(F)cc(F)c1 (stereo partly specified) returned Methyltransferases inactive.
`CC(C)CCNC(=O)CCc1nnc2n(Cc3ccccc3Cl)c(=O)c3ccccc3n12` gave Methyltransferases inactive.
`O=C(c1ccccc1Cl)N1CCCC(C(=O)N2CCC(c3ccccc3)CC2)C1` (stereo unspecified) gave Methyltransferases inactive.
Screening COc1cccc(-c2ccc(C(=O)NCCNC(=O)c3ccccc3OC)cc2)c1 returned Methyltransferases inactive.
Screening C=C[C@](C)(CC/C=C(\C)C(=O)O)O[C@@H]1OC[C@H](O)[C@H](O)[C@H]1O returned Methyltransferases active.
COc1ccccc1Nc1ncc2c(n1)CN(C(=O)c1cc3ccccc3n1C)CCN2 was read as Methyltransferases inactive.
Screening C=C[C@H]1[C@H](O[C@@H]2O[C@H](CO)[C@@H](O)[C@H](O)[C@H]2O)OC=C2C(=O)OCC[C@]21O returned Methyltransferases inactive.
Screening C=CCOc1cc(Cl)ccc1C(=O)NCCN(CC)CC returned Methyltransferases inactive.
Screening Cc1cc(=O)oc2cc(NC(=O)[C@H](CCC(=O)O)NC(=O)[C@H](CC(C)C)NC(=O)[C@H](CC(C)C)NC(=O)OCc3ccccc3)ccc12 returned Methyltransferases active.
`CC1CCC(NC(=O)C2(C)Cn3c(nc4ccccc43)C(=O)N2Cc2ccccc2Cl)CC1` (stereo unspecified) gave Methyltransferases inactive.
`O=C(Cn1nc2nc(Nc3ccc(F)cc3)ccn2c1=O)Nc1ccc2c(c1)OCO2` gave Methyltransferases inactive.
`O=C(CCn1ccc2cc(S(=O)(=O)N3CCCCC3)ccc21)NCc1cccnc1` gave Methyltransferases inactive.
`CN(C)CCCN1c2ccccc2Sc2ccccc21` gave Methyltransferases inactive.
c1nc(NCC2CCOC2)c2cc(-c3ccc4c(c3)OCO4)ccc2n1 (stereo unspecified) was read as Methyltransferases active.
For CCN1C(=O)c2cc(C(=O)NCCCOC(C)C)nn2CC1(C)C(=O)NC1CCCC1 (stereo unspecified) the results were Methyltransferases inactive.
`Cc1ccccc1NC(=O)N1CCn2cccc2C1C` (stereo unspecified) gave Methyltransferases inactive.
`COc1cc(OC)c2c(=O)[nH]c(-c3cc(C)c(OCCO)c(C)c3)nc2c1` gave Methyltransferases inactive.
Cc1cccc2nc(CNC(=O)c3cccc(C4CCNC4)c3)cn12 (stereo unspecified) was read as Methyltransferases inactive.
Screening CCCn1cc(C(=O)N2CC(=O)N(c3cccc(C)c3)CC2C)c(C)n1 (stereo unspecified) returned Methyltransferases inactive.
For COc1ccc(N2CCN(C(=O)c3ccc4c(=O)nc5c(-c6cccc(C)c6)n[nH]n5c4c3)CC2)cc1 the results were Methyltransferases inactive.
For Cc1ccc(Cn2c(=O)c3ccccc3n3c(CCC(=O)Nc4cc(C)cc(C)c4)nnc23)cc1 the results were Methyltransferases inactive.
